# D2 PAM-1 – potentiates the human D2 dopamine receptor allosterically. P14416. DiscoveRx D2 beta-arrestin cells, luminescence, 90 min; 100% = 57 uM dopamine signal. potentiation, % (concentration not given with the values). actives 0.23% (n = 360,000); in the data active means potentiation above about 50%; inconclusive means mostly about 30% to 49%
# Target sequence (P14416 whole entry, looked up): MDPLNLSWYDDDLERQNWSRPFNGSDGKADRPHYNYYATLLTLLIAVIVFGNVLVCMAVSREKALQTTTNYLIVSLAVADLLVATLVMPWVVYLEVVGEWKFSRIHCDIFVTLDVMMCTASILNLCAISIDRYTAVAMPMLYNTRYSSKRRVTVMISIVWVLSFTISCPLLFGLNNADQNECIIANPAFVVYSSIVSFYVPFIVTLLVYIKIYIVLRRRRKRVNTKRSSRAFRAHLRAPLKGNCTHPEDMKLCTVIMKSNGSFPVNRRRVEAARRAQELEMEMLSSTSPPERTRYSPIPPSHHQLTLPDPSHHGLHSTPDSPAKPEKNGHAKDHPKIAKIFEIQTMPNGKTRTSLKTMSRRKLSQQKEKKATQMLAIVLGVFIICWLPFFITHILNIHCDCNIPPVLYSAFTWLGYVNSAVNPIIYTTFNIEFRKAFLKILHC
#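 PathHunter D2 cells, attached overnight at 37 deg C, received compound in DMSO plus dopamine at EC20 (50 nM final) for 90 min at 37 deg C. Beta-arrestin recruitment was read as luminescence after 1 h with detection reagent at ambient temperature.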
# D2 PAM-2 – positively modulates the human D2 dopamine receptor allosterically; HEK293 T-REx D2, calcium flux, EC20 dopamine potentiation; potentiation, % at 10 µM; actives 0.34% (n = 340,000); P14416;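 active means potentiation over 3 SD above the plate norm, cut at about 30% in these data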; further: 0% is about no effect
#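 Calcium flux readout, no-wash dye, 1 read/s. Inducible HEK293 Trex D2 line, overnight 30 C. Compound alone 180 s (agonist flags), then EC20 dopamine, another 180 s to score potentiation.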
# D2 ag-1 – D2 dopamine receptor (human) agonism | actives 0.53% (n = 340,000) | P14416 | activation, % at 2 µM | AID 485358 | HEK293 T-REx D2 cells, calcium flux agonist mode;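 active means activation over 3 SD above normal in the single-dose calcium agonist read, cut at about 30% in these data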; further: 0% is about no effect
#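 Tetracycline-induced HEK293 T-REx cells with force-coupled D2 receptor, plated overnight at 30 C, loaded with no-wash calcium dye. After a 10 s baseline, compound was pin-added and calcium flux read kinetically for 180 s; calcium rises flagged agonists.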
# D2 antagonist – antagonizes the human D2 dopamine receptor; P14416; HEK293 TREx D2 cells, calcium flux, dopamine EC80; actives 2% (n = 340,000); inhibition, % at 10 µM; in the data active means inhibition above about 30%; inactive means below that, where a call was filed; further: 0% is about no effect
#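 Compounds are added to dye-loaded, induced HEK293 T-REx cells coupled to calcium release via D2; after a 3 min kinetic read an EC80 dopamine stimulus is given and fluorescence is recorded for 3 more min.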
# D2 ag-2 – activates the human D2 dopamine receptor | P14416 | DiscoveRx PathHunter D2 beta-arrestin, luminescence, 90 min; 100% = 57 uM dopamine signal | activation, % (no concentration beside the values) | actives 0.084% (n = 360,000) | AID 624465; in the data active means activation above about 40%; inconclusive means between about 15% and that limit
#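 DiscoveRx PathHunter D2 beta-arrestin cells (2,100/well) attached overnight, then compound-stimulated 90 min at 37 C in HBSS/10 mM HEPES/0.1% Tween-20 buffer; beta-galactosidase complementation read by luminescence after 1 h at ambient temperature. Dopamine 57 uM final (EC100) as control.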
# D3 arrestin ag – confirmation of human D3 dopamine receptor agonists, beta-arrestin; shares compounds with D2 ag-1; DiscoveRx D3 beta-arrestin cells, luminescence, 90 min; Potency, µM (top dose mostly 76.9 µM), for inactives: top-dose activation, usual class: activators; actives 4% (n = 2,300); AID 720506;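 further: potency means the concentration at half of the fitted maximal effect; 100% = dopamine control response; nearly all actives have a fitted effect of over 70% in size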
# D2 ag-3 – D2 receptor agonism, beta-arrestin counterscreen; shares compounds with D2 ag-1; DiscoveRx PathHunter D2 beta-arrestin, luminescence, 90 min; response scale: percent relative to full dopamine signal; AID 720507; actives 5.9% (n = 2,300); Potency, µM (titrated, usually from 76.9 µM), for the others: at the highest dose activation, usual class: activators; further: potency means the concentration at half of the fitted maximal effect; % of control where 0% means no effect; nearly all actives have a fitted effect of over 70% in size
# * hit, by the source's call; u = inconclusive; x = no result given. Only some compounds are listed: those with a hit (about 2.4% of all), similar ones and a draw of the others. Unless noted, the call rests on the fitted dose curve; in most records, active means well fitted activation curve with a large enough effect; inconclusive means small, poorly fitted or top-dose-only effect; inactive means flat fitted curve, though single readings scatter.
SMILES,D2 PAM-1,D2 PAM-2,D2 ag-1,D2 antagonist,D2 ag-2,D3 arrestin ag,D2 ag-3
Cc1cc(C)c(NC(=O)c2sc3nc4c(cc3c2N)C(=O)CC(C)(C)C4)c(C)c1,-6.7,-9.6,44.2*,5.2,0.6,-4.6%,0.9%
O=C(c1[nH]nc2c1CCc1ccccc1-2)N1CCN(Cc2ccc3c(c2)OCO3)CC1,-23.0,-15.2,0.0,70.5*,u,2.3%,u
CCc1ccc(NC(=O)C2CC(=O)N=C(N)S2)cc1 (stereo not given),-7.8,1.9,0.4,8.7,-0.9,x,x
CN(CC(=O)Nc1ccccc1Br)C(=O)c1ccc2c(=O)n3c(nc2c1)CCC3,0.6,-10.3,0.2,24.1,0.0,-1.9%,-7.2%
O=c1[nH]cnc2c1ncn2[C@@H]1C[C@@H](O)[C@H](CO)O1,0.2,10.1,0.6,38.4*,-5.6,x,x
CSCCCN1CC[C@@H](N2CCN(c3ccccc3F)CC2)[C@H](O)C1,7.7,-21.5,75.5*,79.4*,u,19.3%,u
CCOc1ccc(Nc2nc(N)nc(CN3CCN(c4ccccc4F)CC3)n2)cc1,-3.2,-18.4,48.4*,33.0*,8.5,15.2%,u
Cc1cc(-n2c(C)cc(C(=O)COc3ccccc3[N+](=O)[O-])c2C)no1,-12.9,x,x,x,0.3,x,x
COc1cccc(-n2cc(CN(C)Cc3nc(Cc4cccc(F)c4)no3)cn2)c1,-2.7,-3.1,15.5,-2.6,6.5,4.0%,1.1%
CC(=O)c1ccc(OC(=O)C2CSC3(C)CCC(=O)N23)cc1 (stereo not given),11.3,x,x,x,0.3,-4.1%,-1.6%
Cc1ccc(OCC(O)CN2CCN(c3ccccn3)CC2)c(C)c1 (stereo not given),20.9,-27.2,70.9*,64.5*,u,u,u
CC(C)(C)C1CCC(OCC(O)CN2CCN(c3ccccc3)CC2)CC1 (stereo not given),2.7,-34.3,68.1*,73.6*,u,0.355µM*,u
Cc1cc(C(C)(C)C)ccc1OCCN1CCCC1,-5.1,x,x,x,-5.4,-14.6%,-4.8%
Cc1cccc(N2CCN(Cc3nc(-c4cccc(Cl)c4)oc3C)CC2)n1,-4.9,-13.8,34.4*,9.0,-4.4,-4.3%,12.2%
O=C(CNCc1ccco1)Nc1ccc(Oc2ccccc2)cc1,-11.5,1.8,-1.1,-7.2,-0.1,x,x
Cc1ccc(S(=O)(=O)Nc2cc3c(cc2Cl)n(C)c(=O)c(=O)n3C)cc1,x,-0.5,0.1,x,x,x,x
O=C(Oc1ccc(F)cc1)c1nc(SCc2ccccc2F)ncc1Cl,x,11.4,-0.9,x,x,x,x
O=S(=O)(c1ccc(OCC(O)CN2CCN(c3ccc(F)cc3)CC2)cc1)N1CCOCC1 (stereo not given),-10.2,-17.3,75.9*,66.8*,13.4,8.3%,u
Cn1c(C(=O)NCCCN2CCN(c3ccccc3F)CC2)cc2c(=O)n(C)c3ccccc3c21,-5.3,-20.9,73.4*,97.8*,u,10.6%,u
CCOC(=O)[C@@H]1[C@H]2COc3ccc(Br)cc3[C@@H]2N2C(=O)N(c3ccc(Br)cc3)C(=O)[C@]12C,-0.7,-18.8,32.4*,9.1,-4.3,-1.5%,7.3%
COC(=O)CSc1nnc(CNc2ccc(F)cc2)o1,-4.7,3.1,0.5,10.9,-1.5,x,x
COC(=O)c1cc(C(=O)OCC(=O)NC2CCS(=O)(=O)C2)cc([N+](=O)[O-])c1 (stereo not given),4.3,-2.6,1.4,-3.4,1.6,x,x
Cc1ccc(NC2=NCC(=O)N2Cc2cccs2)cc1C,1.5,x,x,x,-4.5,1.0%,1.8%
CCCCNCCOc1ccccc1-c1ccccc1,-30.7,-18.7,27.8,69.5*,-7.3,-24.6%,7.6%
COc1cc(CN2CCN(c3ccccc3F)CC2)c([N+](=O)[O-])cc1OC,-4.3,-12.9,36.5*,11.0,-0.1,u,27.3%
SMILES,D2 PAM-1,D2 PAM-2,D2 ag-1,D2 antagonist,D2 ag-2,D3 arrestin ag,D2 ag-3
Cc1noc(-c2ccc(NC(C)c3ccccc3)c([N+](=O)[O-])c2)n1 (stereo not given),x,6.0,0.2,x,x,x,x
CCOc1ccccc1C1CC(=O)NC(C)=C1C(=O)OC1CCCCCC1 (stereo not given),x,5.2,-0.6,x,x,x,x
CCCCC/C=C/C1=CC(=O)C[C@H](c2ccc3c(c2)OCO3)C1,-10.1,-3.8,0.5,30.8*,-3.2,-5.4%,-0.9%
CN(C)CCNC(=O)C12CC3(C)CC(C)(CC(C)(C3)C1)C2,-28.6,-15.2,26.8,1.6,-0.6,-16.2%,-3.4%
CC(=O)c1ccc(OCC(=O)NC(=O)NC2CCCC2)cc1,-2.8,x,x,x,-1.2,x,x
COc1ccc(CN2C(=O)N(c3ccc(F)cc3)C(=O)C2CC(=O)Nc2ccccc2)cc1 (stereo not given),x,-8.7,-0.2,x,x,x,x
COc1ccc(C=NCC2OCCc3ccccc32)cc1OC (stereo not given),-0.1,-23.0,46.5*,-3.5,-2.0,7.7%,13.0%
COC(=O)c1cn(CC(=O)N2C(C)CCCC2C)c2ccccc12 (stereo not given),7.8,-9.0,0.8,5.5,-3.3,x,x
Cc1cc(C)n(S(=O)(=O)c2cc(C(=O)O)c(Cl)cc2Cl)n1,-4.7,x,0.9,-17.0,0.0,x,x
COC(=O)c1ccccc1NC(=O)Cn1cnc2sc(C)c(S(=O)(=O)N3CCC(C)CC3)c2c1=O,x,x,-0.1,x,x,x,x
O=C(O)C1CCCN1S(=O)(=O)c1cccc2nsnc12 (stereo not given),-2.3,-11.9,44.8*,-6.0,0.4,-9.8%,-1.8%
CCc1ccc2oc(C(=O)Nc3c(C)n(C)n(-c4ccccc4)c3=O)cc(=O)c2c1,x,6.4,x,x,x,x,x
CC(=O)N1C[C@@H](CO)[C@@H](N(C)C(=O)C(C)(C)C)C[C@H]1c1ccccc1,1.0,x,x,x,4.4,x,x
CN1CCc2c(sc(NC(=O)c3ccc([N+](=O)[O-])o3)c2C(N)=O)C1,-11.5,-19.1,74.6*,29.3,0.5,-19.7%,2.0%
CCOc1ccc(Nc2ncnc3c2c(-c2ccccc2)cn3-c2cccc(C)c2)cc1,x,4.5,-0.4,x,x,x,x
Cc1cccc(NC(=O)COc2ccccc2C(=O)NC(C)c2ccccc2)c1 (stereo not given),-19.0,-17.3,48.8*,-5.2,7.0,u,9.2%
COc1cc(F)cc(C2=CC(=O)C[C@H](c3ccc(F)cc3)C2)c1,-8.0,2.5,-0.6,-5.6,-1.1,x,x
COc1ccc(NC(=O)CCN2CCN(c3ccccc3F)CC2)c(OC)c1,12.9,-27.9,89.9*,85.7*,49.2*,u,u
O=C(CCN1CCCC1Cc1ccccc1)c1ccc2c(c1)OCCO2 (stereo not given),-17.5,-27.6,82.4*,108.7*,6.8,u,u
CC1CC1C(=O)Nc1ccc(S(=O)(=O)N2CCCCC2)cc1 (stereo not given),-22.4,x,x,x,-2.0,0.8%,3.3%

# From PubChem BioAssay
